Fh CTSL1 inh – blocks F. hepatica cathepsin L1 in PFM18AAP counter-screen. recombinant F. hepatica cathepsin L1, Z-Leu-Arg-MCA fluorescence. inhibition, % at 5.96 µM. hit rate 0.49% among 300,000;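 active = inhibition above the mean of all tested compounds plus 3 SD, set per screening campaign, cut at about 17% in these data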
PAFAH1B2 FP inh – inhibitors of human PAFAH1B2; P68402; recombinant PAFAH1B2, FP-rhodamine activity probe, fluorescence polarization; inhibition, % at 3.39 µM; hit rate 1.2% among 340,000; AID 492953;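 active = inhibition above the mean of all tested compounds plus 3 SD, cut at about 24% in these data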
pPAFAH inh – inhibitors of human plasma PAF acetylhydrolase (pPAFAH). Q13093. recombinant pPAFAH, FP-rhodamine probe fluorescence polarization. inhibition, % at 3.39 µM. hit rate 1.5% among 330,000;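 active = inhibition above the mean inhibition across the screen plus 3 SD, cut at about 25% in these data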;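 note: inhibitors block binding of the rhodamine activity-based probe so polarization drops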
PAFAH1B3 FP inh – inhibitors of human PAFAH1B3 | recombinant PAFAH1B3, FP-rhodamine probe, fluorescence polarization | AID 492972 | Q15102 | inhibition, % at 3.39 µM | hit rate 0.28% among 340,000;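 active = inhibition above the screen-wide average of all tested compounds plus 3 SD, cut at about 25% in these data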
PAFAH2 inh – inhibitors of human PAFAH2. inhibition, % at 3.39 µM. Q99487. hit rate 0.99% among 340,000. recombinant PAFAH2, FP-rhodamine activity probe, fluorescence polarization. AID 492956;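 active = inhibition above the mean over all tested compounds plus 3 SD, cut at about 30% in these data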;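 note: inhibitors block probe labeling of enzyme so polarization drops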
PP5 inh – inhibitors of human protein phosphatase 5 (PP5) | P53041 | purified PP5c, OMFP substrate fluorescence | inhibition, % at 6.7 µM | hit rate 0.18% among 320,000 | AID 1987;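 active = inhibition above the campaign's mean inhibition across all tested compounds plus 3 SD, cut at about 9.5% in these data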
Target sequence (P53041 whole entry, looked up): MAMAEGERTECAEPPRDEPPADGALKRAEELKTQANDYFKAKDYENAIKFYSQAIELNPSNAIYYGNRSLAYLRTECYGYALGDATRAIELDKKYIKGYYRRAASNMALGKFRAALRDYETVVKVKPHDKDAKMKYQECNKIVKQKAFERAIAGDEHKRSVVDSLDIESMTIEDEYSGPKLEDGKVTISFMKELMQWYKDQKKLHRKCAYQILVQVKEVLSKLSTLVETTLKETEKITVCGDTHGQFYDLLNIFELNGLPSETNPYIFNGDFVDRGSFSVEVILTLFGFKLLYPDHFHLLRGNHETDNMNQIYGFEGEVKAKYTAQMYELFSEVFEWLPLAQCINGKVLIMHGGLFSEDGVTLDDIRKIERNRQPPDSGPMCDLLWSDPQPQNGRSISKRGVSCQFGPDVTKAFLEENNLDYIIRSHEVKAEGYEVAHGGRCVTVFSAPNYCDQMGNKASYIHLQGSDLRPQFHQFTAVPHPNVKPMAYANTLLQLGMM
Hits are given with their value; – = inactive; · = not tested or not shown. Compounds with a hit are over-represented: about 3% of the library has one in this group of screens.

SMILES	Fh CTSL1 inh	PAFAH1B2 FP inh	pPAFAH inh	PAFAH1B3 FP inh	PAFAH2 inh	PP5 inh
O=C(NCc1ccco1)c1ccccc1NS(=O)(=O)c1ccc(Br)s1	–	–	28	–	–	–
CCC(=O)Nn1cnc2c(c1=O)C1(CCCCC1)Cc1ccccc1-2	–	33	–	–	–	–
O=C(CSc1nc2ccccc2c(=O)[nH]1)c1ccc(O)c(O)c1	–	–	33	–	49	–
CC(=O)c1sc(-c2ccc(F)cc2)cc1NS(=O)(=O)c1ccc(C)cc1	–	–	–	–	–	–
Cc1c(C)c2ccc(OCC(=O)N[C@@H](Cc3ccccc3)C(=O)O)cc2oc1=O	–	–	–	–	–	–
CC(C)c1ccc(NC2CCCN(C(=O)c3n[nH]c4c3CCC4)C2)cc1 (configuration not stated)	–	27	–	–	–	–
N/C(=N\OC(=O)CCC1CCCCC1)c1cccc([N+](=O)[O-])c1	–	40	–	–	–	–
O=C(O)CC/C(=N/NC(=O)CNC(=O)Cc1ccc(Cl)cc1)c1ccccc1	–	24	–	–	–	–
Cc1ccc(NC(=O)c2sc(N)nc2-c2ccccc2)cc1C	34	–	–	–	–	–
C[C@H](CO)N1C[C@H](C)[C@@H](CN(C)S(=O)(=O)c2cn(C)cn2)Oc2ccc(NC(=O)Cc3ccccc3)cc2C1=O	·	–	–	–	–	·
CC(C)C(=O)Nc1csc(C(F)(F)F)c1-c1ccccc1	–	27	–	–	–	–
Cc1ccc(C)c(Cn2nnc3c(=O)[nH]c(C(=O)NCC4CCCO4)nc32)c1 (configuration not stated)	–	67	–	–	–	–
O=C(COC(=O)C1CCC1)Nc1cccc(S(=O)(=O)N2CCOCC2)c1	–	–	–	–	–	–
O=C(CCl)N1N=C(c2ccco2)CC1c1ccco1 (configuration not stated)	–	–	–	–	–	–
O=C(C[n+]1ccccc1)N/N=C/c1ccccc1[N+](=O)[O-]	–	–	–	–	–	–
Cc1nc2cc(NC(=O)c3ccco3)ccc2n1C	–	–	–	–	–	–
O=C(COC(=O)c1cc(-c2cccs2)nn1-c1ccccc1)Nc1ccc(F)c([N+](=O)[O-])c1	–	–	25	–	36	–
N#CCC(=O)Nc1ccc(C(=O)OCC(=O)N(C2CCCCC2)C2CCCCC2)cc1	–	–	–	–	–	–
CC(=O)N1N=C(c2ccc3ccccc3c2)OC1(C)C	–	–	–	–	–	–
Cc1cc(C(=O)N/N=C2\CC(=O)c3ccccc32)c(C)n1-c1ccccc1	–	–	31	–	–	–
Cc1ccc(-c2csc(NC(=O)c3ccccc3F)c2C(=O)O)cc1	–	–	–	–	–	–
C[C@H](NC(=O)OCc1ccccc1)c1nnc([C@H](Cc2ccccc2)NC(=O)OC(C)(C)C)o1	–	–	25.6	–	–	–
C=CCn1c(SCC(=O)c2ccc(O)c(O)c2)nnc1-c1ccc(OC)cc1	·	–	30	–	–	–
CCOc1cc(C2CC(=O)N3CN(C4CCCCC4)CSC3=C2C#N)ccc1O (configuration not stated)	79.6	–	–	–	–	–
CCOC(=O)/C=C/C(=O)Nc1ccc(S(=O)(=O)N2CCc3ccccc32)cc1	–	–	–	–	–	–
SMILES	Fh CTSL1 inh	PAFAH1B2 FP inh	pPAFAH inh	PAFAH1B3 FP inh	PAFAH2 inh	PP5 inh
N#Cc1ccc(NC(=O)Cn2cnc(S(=O)(=O)N3CCCC3)c2)cc1	–	–	–	–	–	–
CCOc1ccc(S(=O)(=O)NCCC(=O)NCC(c2ccc(F)cc2)N2CCOCC2)cc1 (configuration not stated)	18	–	–	–	–	–
O=C1CC(SCc2nc3ccccc3[nH]2)C(=O)N1c1ccc(F)c(Cl)c1 (configuration not stated)	–	29	–	–	–	–
Cc1ccc(C2(C)NC(=O)N(CC(=O)Nc3cc(S(=O)(=O)N4CCOCC4)ccc3OC(C)C)C2=O)cc1 (configuration not stated)	·	–	·	–	–	·
COC(=O)C1=C(C)N(C)C(=S)N(C)C1c1ccc(OC)cc1 (configuration not stated)	17	–	–	–	–	–
Cc1cccc(N2CCN(C(=O)Cc3c(C(=O)O)[nH]c4ccc(Cl)cc34)CC2)c1C	–	–	–	–	–	–
CCN(CC)Cc1c(C(=O)N/N=C/c2ccccn2)nnn1-c1nonc1N	–	–	–	–	–	–
Cc1ccc(S(=O)(=O)N2CCCCC2)cc1C(=O)NCCCN1CCOCC1	–	–	–	–	–	–
CCN(CC)c1ccc(S(=O)(=O)N2CCOCC2)cc1NC(=O)CNCc1cccc(Cl)c1	·	–	·	–	–	·
N#Cc1c(Nc2ccccc2)s[nH]c1=O	–	–	–	–	–	–
COC(=O)c1ccccc1NC(=O)CN1CCC(C(=O)c2ccc3c(c2)OCCO3)CC1	–	–	32.6	–	–	–
COc1ccc(S(=O)(=O)Oc2ccccc2C(=S)N2CCOCC2)cc1	–	–	–	–	–	–
COC(=O)c1ccccc1-c1ccc(/C=N/NC(=O)c2cc3ccccc3o2)o1	–	–	–	–	–	–
CCN1CCN(c2ccc(S(=O)(=O)N3CCCCC3)cc2NC(=O)c2cccc(OC(F)F)c2)CC1	–	–	–	–	–	–
COc1ccccc1NC(=O)c1ccc(NC(=O)COC(=O)c2ccc(O)cc2)cc1	·	–	25.6	–	49.6	–
CC[C@]12c3[nH]c4cc(CCC(=O)N(C)C)ccc4c3CCN1C(=O)[C@@H](CC(=O)NCCN1CCOCC1)C[C@@H]2C(=O)N1CCN(C(=O)C2CC2)CC1	·	–	–	–	–	·
COc1ccc(CNC(=O)COC(=O)c2ccc(Br)o2)cc1	·	–	–	–	–	–
CCN1C(=O)CC(NNC(=O)c2ccc(Cl)cc2)C1=O (configuration not stated)	–	–	–	–	–	–
N#Cc1c(N)sc2c1CCCCCC2	–	28	–	–	–	–
Cn1c(N)c(C(=O)COC(=O)c2cc(S(=O)(=O)NCc3ccccc3)ccc2O)c(=O)n(C)c1=O	·	–	·	–	–	·
O=C(NCCc1c[nH]c2ccccc12)C1CCC(=O)N(CCc2cccc(F)c2)C1 (configuration not stated)	–	–	–	–	–	–
O=C1CC(CC(=O)N/N=C/c2ccccc2[N+](=O)[O-])=NN1	18	–	–	–	–	–
CC1C(=O)N2CCCc3cc(S(=O)(=O)NCc4ccccc4Cl)cc1c32 (configuration not stated)	–	–	–	–	–	–
O=S1(=O)CCOC[C@H](Cc2ccccc2)N1Cc1cccc(F)c1	–	–	–	–	–	–
O=C(Nc1ccncc1)C1(c2ccccc2)CCCC1	–	27	–	–	–	–
NS(=O)(=O)c1ccc(N/N=C/c2ccc(C(=O)O)cc2)c([N+](=O)[O-])c1	–	–	–	–	–	–

Screens as filed in PubChem.
